The list is not random: actives were taken first. Their share in the collection is about 6.3%.
VP16 counter = counter-screen for ROR gamma inhibitors: Gal4-VP16 reporter | Drosophila S2 Gal4-VP16 UAS-luciferase, luminescence, 20 h | Potency, µM (highest dose often 53.6 µM), inactives show at the top dose activity, negative = inhibition, usual class: inhibitors | 310,000 tested, 3.5% active;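 further: Gal4-VP16 expression switched on by copper sulfate through the metallothionein promoter; on the % scale 0 is the no-effect control and ±100 the full control effect; nearly all actives have a fitted effect of over 50% in size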
HepG2 tox = counter-screen for TGF-b inhibitors: cytotoxicity in HepG2 cells | HepG2 CAGA-GFP viability, ATP luminescence, 18 h | Potency, µM (doses to about 46.1 µM), for the others: at the top dose activity change, negative = cytotoxicity, actives largely listed as cytotoxic | 410,000 tested, 0.76% active | AID 588856
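HepG2 CAGA-GFP cells (1000/well, DMEM with 1% FBS) received compound, then TGF-beta at 500 pg/mL final, and were incubated 18 hours at 37 degrees C. Viability was read by CellTiter-Glo luminescence. Media-only wells were set as complete cell-killing and DMSO as no toxicity.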
ATXN2 expr inh = reduces ATXN2 reporter expression in HEK-293 cells; HEK-293 ATXN2-luciferase reporter, luminescence, 24 h; 360,000 tested, 0.72% active; Potency, µM (series often up to 57 µM), without a hit: at the top dose activity change, negative = inhibition, most hits filed as inhibitors; further: on the % scale 0 is the no-effect control and ±100 the full control effect; nearly all actives have a fitted effect of over 55% in size
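qHTS (up to 57 uM final) was run with 24 h compound exposure of reporter cells at 37 °C. Each well was multiplexed: SteadyGlo luminescence measured ATXN2-luciferase expression after a fluorogenic Gly-Phe-AFC viability readout (25 uM final).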
ATXN viability = reduces viability in counter-screen for ATXN expression inhibitors. AID 651635. 400,000 tested, 0.49% active. Potency, µM (highest dose often 56.7 µM), most hits filed as cytotoxic. S2 cells (HEK-293 line with an ATXN2-luciferase reporter) viability, CellTiter-Fluor protease fluorescence, 24 h; further: nearly all actives have a fitted effect of over 40% in size
TGFb inhibitor = TGF-b pathway inhibition; HepG2 CAGA-GFP TGF-b/SMAD3 reporter, GFP fluorescence, 18 h; TGF-beta stimulated, 500 pg/mL final; Potency, µM (series often up to 46.1 µM), for the others: at the highest dose activity, negative = inhibition, actives largely listed as inhibitors; 410,000 tested, 1.2% active; further: on the % scale 0 is the no-effect control and ±100 the full control effect; nearly all actives have a fitted effect of over 65% in size
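Read-out: total well GFP (ex488/em500-530) summed from mean per-cell fluorescence. Cells: HEPG2 CAGA-GFP, 1% FBS DMEM, 18 h at 37 degrees C with 500 pg/mL final TGF-beta. Unstimulated wells served as the full-inhibition control; stimulated DMSO wells = 0%.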
RORgamma inh = ROR gamma (mouse) transcription inhibition | Potency, µM (highest dose often 53.6 µM), inactives show at the top dose activity change, negative = inhibition, most hits filed as inhibitors | Drosophila S2 Gal4-RORgamma UAS-luciferase reporter, 20 h | 310,000 tested, 5.4% active; further: on the % scale 0 is the no-effect control and ±100 the full control effect; nearly all actives have a fitted effect of over 60% in size
Target sequence (P51450 whole entry, looked up, the tested form may be a part): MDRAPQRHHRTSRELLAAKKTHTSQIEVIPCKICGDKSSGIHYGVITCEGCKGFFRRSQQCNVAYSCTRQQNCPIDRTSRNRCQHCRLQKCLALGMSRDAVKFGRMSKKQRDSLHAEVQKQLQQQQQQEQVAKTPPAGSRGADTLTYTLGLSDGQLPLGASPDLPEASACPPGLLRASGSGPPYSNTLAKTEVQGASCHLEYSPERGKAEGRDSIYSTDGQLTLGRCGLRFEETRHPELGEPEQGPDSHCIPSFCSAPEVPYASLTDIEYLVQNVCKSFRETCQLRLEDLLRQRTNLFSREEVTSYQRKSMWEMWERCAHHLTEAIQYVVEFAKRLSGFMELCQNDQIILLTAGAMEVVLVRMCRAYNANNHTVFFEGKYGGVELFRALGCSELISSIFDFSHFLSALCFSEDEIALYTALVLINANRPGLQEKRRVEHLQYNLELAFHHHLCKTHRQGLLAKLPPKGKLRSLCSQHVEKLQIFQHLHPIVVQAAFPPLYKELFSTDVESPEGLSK
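Stable Schneider cell line, Gal4 DNA-binding domain fused to ROR gamma, UAS-luciferase. Cmpd 1 hr RT → CuSO4 700 uM final → 20 hr RT → luciferase reagent 10 min → luminescence.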
Numbers without * were called inactive; i = inactive; ? = inconclusive; nt = no result shown; ! = a repeat was not active; [ ] = another dose, or the depositor's remark. The call rests on the fitted dose curve; in most records, active means well fitted curve in the direction sought with a large enough effect; inconclusive means small, poorly fitted or top-dose-only effect, or another doubt; inactive means no such curve, though single readings can be large; an effect the other way counts as inactive or inconclusive. Potency means the concentration at half of the fitted maximal effect.

SMILES	VP16 counter	HepG2 tox	ATXN2 expr inh	ATXN viability	TGFb inhibitor	RORgamma inh
c1cnc2c(OCc3nc4ccccc4[nH]3)cccc2c1	?	-30.1%	69.7%	i	14.2%	?
Cc1nc(Nc2nc3ccccc3o2)nc(C)c1C	?	-42.9%	-27.2%	i	0.9%	11.2µM*
CCOc1cccc(/C=C/c2ccc3cccc(O)c3n2)c1O	?	-17.8%	-8.3%	?	?	3.55µM*
COc1cccc(-c2nnc(-c3ccco3)o2)c1	-28.3%	-15.6%	7.9%	i	-0.8%	-34.7%
CCOC(=O)N1CCN(c2nc(CN3CCCCC3CCO)nc3c(C)cccc23)CC1 (stereo not drawn)	nt	nt	nt	i	nt	nt
Cc1ccc(NC(=O)C(SCC(=O)O)c2ccccc2)cc1C (stereo not drawn)	19.1%	0.5%	-1.3%	i	-0.1%	?
COc1ccc(C2(O)CCN(CC(=O)Nc3nc(-c4ccccc4)cs3)CC2)cc1	3.0%	-12.7%	-3.2%[11.3 µM]	?	?	1.1%
O=C(Nc1ccccc1)Nc1cccc(C(F)(F)F)c1	-6.4%	-25.8%	-5.5%	i	-34.5%	?
Cc1cc(Nc2cccc(F)c2)nc(NCc2ccccc2)n1	?	-79.9%	?	?	?	27.5%
CCn1c(-c2cc(-c3ccc(C)c(C)c3)nc3ccccc23)n[nH]c1=S	-17.5%	nt	nt	nt	nt	10µM*
CSc1cccc(NS(=O)(=O)c2ccc3c(c2)CCN3C(C)=O)c1	4.47µM*	-21.7%	0.0%	i	-12.6%	?
N#CCCN(Cc1ccccc1)C(CCc1ccccc1)C(=O)NC1CCCCC1 (stereo not drawn)	nt	-33.8%	?	?	12.6µM*	nt
CC(C)C[C@H](NC(=O)[C@H](CCCCN)NC(=O)CNC(=O)[C@H](CC(C)C)NC(=O)[C@@H](NC(=O)[C@@H]1CSSC[C@H](N)C(=O)N[C@@H](CO)C(=O)N[C@@H](CC(N)=O)C(=O)N[C@@H](CC(C)C)C(=O)N[C@@H](CO)C(=O)N[C@@H]([C@@H](C)O)C(=O)N1)C(C)C)C(=O)N[C@@H](CO)C(=O)N[C@@H](CCC(N)=O)C(=O)N[C@@H](CCC(=O)O)C(=O)N[C@@H](CC(C)C)C(=O)N[C@@H](Cc1cnc[nH]1)C(=O)N[C@@H](CCCCN)C(=O)N[C@@H](CC(C)C)C(=O)N[C@@H](CCC(N)=O)C(=O)N[C@H](C(=O)N[C@@H](Cc1ccc(O)cc1)C(=O)N1CCC[C@H]1C(=O)N[C@@H](CCCNC(=N)N)C(=O)N[C@H](C(=O)N[C@@H](CC(N)=O)C(=O)N[C@H](C(=O)NCC(=O)N[C@@H](CO)C(=O)NCC(=O)N[C@H](C(=O)N1CCC[C@H]1C(N)=O)[C@@H](C)O)[C@@H](C)O)[C@@H](C)O)[C@@H](C)O	-5.4%	nt	nt	nt	nt	6.8%
COc1cccc2c1C(=O)c1c(O)c3c(c(O)c1C2=O)C[C@@](O)(C(=O)CO)C[C@@H]3O[C@@H]1C[C@H](N)[C@H](O)[C@H](C)O1	7.94µM*	nt	nt	nt	nt	11.2µM*
COC(=O)c1c(C)[nH]c(C(=O)/C=C/c2ccc(C)cc2)c1C	3.98µM*	1.9%	-35.5%	i	-7.5%	0.316µM*
COc1ccccc1-c1ccnc(-n2ncc(C(=O)N3CCCCC3c3cccnc3)c2C)n1 (stereo not drawn)	nt	nt	nt	i	nt	nt
CO/N=C(\C(=O)O)c1csc(NC(=O)CCl)n1	nt	nt	15.4%	i	nt	nt
Cn1c(N=Nc2ccccc2)nc2ccccc21	1.26µM*	7.08µM*	7.1%	i	-6.8%	0.708µM*
COc1ccc(CN=C(Nc2ccccc2)SC2CC(=O)NC2=O)cc1 (stereo not drawn)	-9.5%	-24.9%	nt	nt	-9.7%	12.6µM*
O=C(/C=C/c1ccccc1Cl)Nc1ccc2c(c1)C(=O)NC2=O	-10.1%	0.2%	-7.9%	i	3.4%	-26.9%
Cc1ccc(C(=O)c2sc(Nc3ccc(F)cc3)nc2N)c(C)c1	nt	-74.9%	?	i	12.6µM*	nt
CC1(C(=O)Nc2ccc3c(c2)OCCO3)CCN1Cc1csc2ccccc12 (stereo not drawn)	nt	-23.1%	-25.3%	?	-27.2%	nt
COc1ccc(C2C3=C(Nc4ncnn42)c2ccccc2CC3)cc1OC (stereo not drawn)	0.9%	nt	nt	nt	nt	-20.8%
CC1CCCC/C1=N\NC(=S)NCCc1ccccc1 (stereo not drawn)	1.78µM*	3.2%	-7.9%	i	-1.6%	0.355µM*
C=C(C)/C=N/NC(=S)Nc1ccc(S(=O)(=O)N2CCOCC2)cc1	?	-7.7%	0.6%	i	4.7%	?
SMILES	VP16 counter	HepG2 tox	ATXN2 expr inh	ATXN viability	TGFb inhibitor	RORgamma inh
CCOC(=O)N1CCN(S(=O)(=O)c2ccc(C(=O)NNc3nc4cc(C)cc(C)c4s3)cc2)CC1	5.01µM*	-28.1%	?	i	?	11.2µM*
COc1ccc(/C=N/Nc2nc3ccccc3[nH]2)c(OC)c1OC	-24.8%	-9.6%	19.4%	i	7.2%	12.6µM*
OC[C@@H]1CN(Cc2ccccc2)C[C@H](n2cnc3c(NC4CC4)ncnc32)O1	nt	-0.3%	5.8%	i	5.3%	nt
COc1ccc(C=NNC(=S)Nc2ccc(F)cc2)cc1OC	nt	-4.4%	?	i	0.0%	nt
COCCCN=Cc1c(-c2ccccc2)[nH]n(-c2nc3ccccc3s2)c1=O	?	18.8%	1.6%	i	-13.4%	8.91µM*
S=C(NCCc1ccccc1)NC1CCCCCC1	8.6%[0.365 µM]	-31.1%	56.5%	i	26.3%	2.82µM*
COc1cccc(S(=O)(=O)Nc2ccc(C(=O)N3CCCCCC3)cc2)c1	8.91µM*	-2.5%	-10.8%	i	-0.9%	8.91µM*
O=C(CSc1nc2c(c(=O)[nH]1)CN(Cc1ccc(F)cc1)CC2)Nc1cccc(C(F)(F)F)c1	nt	-24.4%	-20.6%	i	-10.9%	nt
COc1cc(-c2noc(C)c2/C=C/c2ccc(C(=O)O)cc2)cc(OC)c1OC	-10.5%	1.4%	-3.0%	i	-0.6%	34.6%
Cc1ccccc1NC(=O)CSc1n[nH]c(-c2ccccn2)n1	nt	-33.4%	22.4µM*	?	-17.0%	nt
Cc1ccccc1/C=N/Nc1nc2ccccc2[nH]1	-93.0%	-17.2%	30.1%	i	-22.7%	7.08µM*
Cc1ccc2cccc(OCc3ccccc3)c2n1	-0.6%	1.4%	-10.5%	?	14.1%	14.1µM*
O=S(=O)(c1cccc(NC(=S)N2CCN(c3ccccc3)CC2)c1)C(F)F	-20.9%	8.7%	?	i	?	-30.9%
O=S1(=O)CC(N2CC=CC2)CN1Cc1cn(Cc2cccc(Cl)c2)nn1 (stereo not drawn)	nt	nt	-7.4%	?	nt	nt
CCOc1cccc(/C=C/c2ccc3cccc(O)c3n2)c1OC	12.6µM*	-12.8%	6.1%	i	?	2.82µM*
COc1ccc(NC(=O)Nc2cccc3c2O[C@H](CN(C)C(=O)Nc2ccc(OC)cc2)[C@@H](C)CN([C@H](C)CO)C3=O)cc1	nt	2.8%	19.9%	i	-18.7%	nt
CC(C)(C)c1ccccc1OCCOCCNCc1ccccc1	-12.3%	-64.7%	-35.1%	?	25.1µM*	-7.4%
COc1ccc(/C=C2/Sc3ccc(C(=O)NCCCN4CCOCC4)cc3NC2=O)cc1OC	?	20µM*	-37.9%	?	14.1µM*	?
CCCN(CC1CC1)C(=S)NC(=O)C1CC1	12.6µM*	33.8%	-11.7%	i	5.6%	3.98µM*
O=c1sc(Nc2ccccc2)nc2ccccc12	-5.6%	0.6%	-6.6%	i	5.6%	-10.5%
COC1C=CO[C@@]2(C)Oc3c(C)c(O)c4c(O)c(c(C=NN5CCN(C)CC5)c(O)c4c3C2=O)NC(=O)/C(C)=C\C=CC(C)C(O)[C@@H](C)C(O)C(C)[C@H](OC(C)=O)C1C (stereo partly drawn)	1.0%	nt	nt	nt	nt	-3.7%
CC(C)(C)OC(=O)N[C@@H](Cc1ccccc1)c1nnc(S(=O)(=O)Cc2ccccc2)o1	4.47µM*	nt	nt	nt	nt	4.47µM*

Screening data (PubChem BioAssay)
